Where “and” joins values, the source holds several entries; their conditions need not be identical. Equal values may be shown once. In all, about 220,000 compounds went through this assay and about 16,000 (7.3%) were called active. Not shown: some 25% with an inconclusive outcome. This is one part of a sample in which actives are shown more often than they occur. Values without a mark were called inactive. The call rests on the fitted dose curve; in most records, active means well fitted inhibition curve with a large enough effect (not every such curve was filed as active); inconclusive means small, poorly fitted or top-dose-only effect, or another doubt; inactive means no such curve, though single readings can be large or run the other way.
target: Aldehyde dehydrogenase 1A1 (Homo sapiens) (UniProt P00352); test: qHTS Assay for Inhibitors of Aldehyde Dehydrogenase 1 (ALDH1A1); conditions: Purified ALDH1A1, NADH fluorescence, propionaldehyde substrate; series mostly up to 75.3 µM; activity, negative = inhibition: at the top concentration;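 on activity, negative = inhibition: plate controls were no enzyme wells and a reference inhibitor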
Potency means the concentration at half of the fitted maximal effect.

Sequence of Aldehyde dehydrogenase 1A1 (Homo sapiens) (P00352 whole entry, looked up): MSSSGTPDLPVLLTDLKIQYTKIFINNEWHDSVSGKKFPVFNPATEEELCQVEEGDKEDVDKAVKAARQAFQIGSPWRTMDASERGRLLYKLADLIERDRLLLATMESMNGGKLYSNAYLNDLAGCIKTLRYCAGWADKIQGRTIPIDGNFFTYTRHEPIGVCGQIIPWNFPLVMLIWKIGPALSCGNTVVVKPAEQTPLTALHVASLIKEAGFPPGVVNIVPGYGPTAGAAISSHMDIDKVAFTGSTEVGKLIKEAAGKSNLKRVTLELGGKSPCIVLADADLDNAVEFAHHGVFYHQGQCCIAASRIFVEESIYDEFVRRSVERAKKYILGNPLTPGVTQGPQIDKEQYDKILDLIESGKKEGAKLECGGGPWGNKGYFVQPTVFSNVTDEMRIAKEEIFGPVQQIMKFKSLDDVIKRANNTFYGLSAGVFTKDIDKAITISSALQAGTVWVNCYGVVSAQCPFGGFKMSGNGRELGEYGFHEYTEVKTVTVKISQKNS

SMILES	activity, negative = inhibition	Potency
S=C(Nc1ccc(Br)cc1Cl)NC1CCN(Cc2ccccc2)CC1		0.631 µM (active)
CCc1cccc(C)c1NC(=S)N(CCCN1CCN(C)CC1)Cc1cccs1	-3.58%	
CC(=O)c1cc(-c2ccccc2)n(CC(=O)NC2CCCCC2)c1C	7%	
CCN1CCC(=NNC(=O)c2ccc(C)c([N+](=O)[O-])c2)CC1		4.47 µM (active)
C/C(N)=C(/C#N)C(=O)COC(=O)C1CCN(C(=O)c2ccc(Cl)cc2)CC1	6.17%	
O=C1Nc2cc(Cl)c(Cl)cc2N(O)N1c1ccccc1Cl	6.43%	
COc1ccc2occ(C(=O)c3ccc(N=C(C)N(C)C)cc3)c2c1	12%	
COc1ccc(C(=O)CSc2nc(C)cc(C)n2)cc1[N+](=O)[O-]		2.24 µM (active)
Cc1nnc(SCC(=O)N2CCc3ccccc3C2)s1	-3.58%	
O=C(N/N=C/c1coc2ccccc2c1=O)c1cc2ccccc2o1		10 µM (active)
O=C(CN1C(=O)NC2(CCCC2)C1=O)NCC1CCCO1 (stereo not drawn)	2.37%	
COC(=O)C1=C(C(=O)OC)[C@@H]2N(C)c3ccccc3[C@@]23C[C@@H](C(=O)OC)N(C(C)=O)C3=N1	3.72% [at 13.5 µM]	
O=C(NNS(=O)(=O)c1ccc(F)cc1)c1cnccn1	2.86%	
COC(=O)/C(NC(C)=O)=C(\C)c1ccc(Cl)cc1	5.6%	
COc1ccccc1NC(=O)COC(=O)Cc1ccc(S(=O)(=O)N2CCCCC2)s1	-5.93%	
O=C1CC2(CC(c3ccc(Cl)cc3)=NO2)C(=O)N1c1ccccc1 (stereo not drawn)	-7.62%	
CCCCc1ccc(S(N)(=O)=O)cc1	-5.42%	
COc1ccc(-c2nc(CS(=O)CC(=O)N3CCc4ccccc4C3)c(C)o2)cc1 (stereo not drawn)		25.1 µM (active)
C#Cc1ccc([C@@H]2C=C(C(=O)O)O[C@H](OCCCCO)C2)cc1	-7.97%	
Cc1nnsc1C(=O)NCc1c(F)cccc1Cl	9.4%	
CC(=O)c1c(C)[nH]c(C(=O)NCCCN2CCCC2)c1C	11.9%	
O=C(c1ccc(S(=O)(=O)N2CCOCC2)cc1)N1CCN(c2ccccc2)CC1	2.43%	

SMILES	activity, negative = inhibition	Potency
CCOc1ccc(Br)cc1S(=O)(=O)N1CCC(C(=O)O)CC1	-7.36%	
Cc1ccc(Cl)cc1-c1ccc(/C=N/n2cnnc2)o1	2.14%	
COc1ccc(C(=O)NNS(=O)(=O)c2ccc(C)cc2)cc1	3.99%	
CSc1ccccc1NC(=O)Cc1ccc(Br)cc1	5.36%	
COC(=O)c1ccccc1NC(=O)CSc1nnnn1C	2.76%	
O=C(CN1CCN(S(=O)(=O)/C=C/c2ccccc2)CC1)Nc1ccc(N2CCOCC2)cc1	7.06%	
Nc1nc(SCc2ccccc2Cl)n[nH]1	0.779%	
N#CCCN1CCN(S(=O)(=O)c2ccc(S(=O)(=O)N3CCCC3)cc2)CC1	-6.46%	
OCCC#Cc1ccc(CN2CCN(Cc3ccsc3)C(CCO)C2)cc1 (stereo not drawn)	3.08%	
Cc1ccc(C(=O)N2CCCC(c3ccccc3)=N2)cc1	-7.82%	
COc1cc(C=O)c(Br)cc1OCC(=O)NCc1ccccc1	-3.58%	
O=C(Cc1ccccc1)NNS(=O)(=O)c1ccc([N+](=O)[O-])cc1	15.8%	
Cc1cc(C(=O)N/N=C/c2ccccc2[N+](=O)[O-])c(C)o1	-5.15%	
COc1ccc(S(=O)(=O)Nc2ccc(O)c(Sc3nc4ccccc4s3)c2)cc1		17.8 µM (active)
O=C(/C=C/c1ccccc1Cl)Nc1ccc(S(=O)(=O)Nc2ncccn2)cc1	-3.57%	
Cc1nc([N+](=O)[O-])nn1C12CC3CC(CC(Br)(C3)C1)C2		8.91 µM (active)
COc1ccc(/C=C/NC(=O)Cc2ccc(OC)c(OC)c2)cc1	8.87% [at 13.5 µM] and 1.01% [at 13.5 µM]	
COCCN(CCOC)S(=O)(=O)c1ccc(/C(O)=C(\C#N)c2nc3ccccc3[nH]2)cc1	2.62%	
CCCCN1C(=O)c2ccc(C(=O)Nc3ccc(S(=O)(=O)N(C)C)cc3)cc2C1=O		1.78 µM (active)
O=C(CCc1ccccc1)NCc1cccnc1	3.47%	
COc1ccccc1CNC(=O)C1Cc2ccccc2C(=O)O1 (stereo not drawn)	-2.15%	
Cc1csc(NC(=O)CSc2ccc(-c3ccc(F)cc3)nn2)n1	8.44%	

SMILES	activity, negative = inhibition	Potency
O=C(Nc1ccc(F)c([N+](=O)[O-])c1)C1CC(=O)N(Cc2ccccc2)C1 (stereo not drawn)	13.4%	
CCOC(=O)c1sc(NC(=O)CSc2nnc(-c3ccco3)o2)c(C(=O)OCC)c1C	-8.17%	
CCOc1cc(/C=C(/C#N)c2ccc(Cl)cc2)cc(Cl)c1OCC(=O)O	-0.694%	
COc1ccc(-c2ccc(CNCCCN3CCOCC3)o2)cc1Cl	6.17%	
O=C(c1ccc(Cl)c([N+](=O)[O-])c1)N1CCN(c2ccccc2)CC1	1.09%	
C/C(=N/OC(=O)c1c(-c2c(F)cccc2Cl)noc1C)c1cnccn1	-4.17%	
Cc1cccc(C)c1Nc1nnc(SCC(=O)Nc2sccc2C#N)s1	-18.8%	
COC(c1ccccc1)c1nnc(CCC(=O)N2CCN(CCOc3ccccc3)CC2)o1 (stereo not drawn)	6.64%	
O=C(CCN1C(=O)c2ccccc2C1=O)Nc1cccc(F)c1	6.38%	
CCCn1nnc2sc3c(c2c1=O)CCC(C)C3 (stereo not drawn)		6.31 µM (active)
O=C(CCC(=O)NNc1nc2ccccc2c2nc(-c3ccccc3)nn12)NCCCN1CCCC1=O	6.86%	
CCC(C)(C)NC(=O)/C=C/c1cc(OC)c(OC)c(S(=O)(=O)N2CCc3ccccc32)c1	0.69%	
CC(CC(=O)Nc1ccccc1)n1ccnc1 (stereo not drawn)	4.51%	
Cn1cccc1Cc1nnc(SCC(=O)NCCc2ccccc2)n1-c1ccc(F)cc1	-0.308%	
O=C1N(Cc2ccc3c(c2)OCO3)c2ccccc2C1(O)c1c[nH]c2ccccc12 (stereo not drawn)		3.16 µM (active)
O=C(CCN1C(=O)c2ccncc2C1=O)Nc1cc(F)ccc1F	1.86%	
Cc1ccsc1/C=C1\SC(N2CCOCC2)=NC1=O		14.1 µM (active)
CCOC(=O)C1(Cc2cccc(OC)c2)CCN(C(C)CC(C)(C)O)CC1 (stereo not drawn)		3.55 µM (active)
COc1ccc(OC)c2[nH]c(=O)c(CCNC(=O)C(=O)c3c[nH]c4ccccc34)cc12	5.85%	
COc1cccc(NC(=O)CN(C)S(=O)(=O)c2ccc(C)cc2)c1	-2.08%	
CC(=O)N(CN1C(=O)C2C3C=CC(C3)C2C1=O)c1cccc(Cl)c1 (stereo not drawn)	0.697%	
CC(=O)c1cccc(NC(=O)[C@@H](NC(N)=O)C(C)C)c1	2.32%	

SMILES	activity, negative = inhibition	Potency
N#Cc1c(N)sc2c1CCN(C(=O)OCc1ccccc1)C2		10 µM (active)
CC(C)(C)c1ccc(/C=C2\Oc3c(ccc(O)c3CN3CCN(CCO)CC3)C2=O)cc1	-12.5%	
CCOC(=O)c1ccc(NC(=O)CSc2nnc(COc3ccccc3OC)n2C)cc1	-5.96%	
O=C(CN1CCCCC1)Nc1ccccc1Cl	14.8%	
C=CC(=O)c1ccc2ccccc2c1		11.2 nM (active) and 100 nM (active)
O=C(N/N=C/c1ccco1)c1ccc(NC(=O)C2CC2)cc1	-3.27%	
Cc1ccc(NC(=S)N(CCCN2CCC(C)CC2)Cc2ccco2)cc1	-7.69%	
CN(C)c1nc(N)nc(CSc2ccccn2)n1	-4.05%	
c1ccc2nc(C3=NCCN3)cnc2c1	-9.53%	
O=C(Nc1cccc(C(=O)N2CCCC2)c1)c1ccccc1	5.92%	
Cn1c(=O)c2c(nc(N/N=C/c3cccs3)n2Cc2ccc(Br)cc2)n(C)c1=O	-4.65%	
O=C(O)c1ccc(NC(=O)c2cn(-c3ccccc3)nc2-c2ccc(Cl)cc2)cc1	1.24%	
O=C(N1CCCCC1)N1CCN(C(=O)N2CCCCC2)CC1	-13.2%	
COc1ccc(NC(=O)c2cc3nc(-c4ccccc4)cc(C)n3n2)cc1OC	-1.11%	
O=c1oc2ccccc2cc1-c1csc(Nc2ccc(O)cc2)n1	-10.9%	
COc1ccccc1C1C(C#N)=C(N)Oc2c1c(-c1ccccc1)nn2-c1ccccc1 (stereo not drawn)	1.85%	
Oc1ccc(CNc2ccccc2O)cc1		3.98 µM (active)
CC1=C(C(N)=O)C(c2ccc3c(c2)OCO3)n2nc(-c3cccc(C)c3)nc2N1 (stereo not drawn)		3.55 µM (active)
CC(C)(C)OC(=O)NCCCCC1=CC2=CC(=O)C(C)(OC(=O)c3cccs3)C(=O)C2=CO1 (stereo not drawn)	7.23%	
CCc1ccc(CN2C(=O)c3ccccc3C2C(=O)NCC2CCCO2)cc1 (stereo not drawn)	-11.7%	
COc1ccccc1C1CCN(c2ccc([N+](=O)[O-])cn2)CC1	-3.06%	
Cc1ccccc1C(=O)N1CCC(C(=O)Nc2ccc(S(=O)(=O)N(C)C(C)C)cc2)CC1		12.6 µM (active)

SMILES	activity, negative = inhibition	Potency
COCCCN1C(=O)C(=O)/C(=C(/O)c2ccc3c(c2)CC(C)O3)C1c1cccnc1 (stereo not drawn)		39.8 µM (active)
O=C(Nc1ccc(N2CCN(C(=O)C3CC3)CC2)cc1)c1cccs1	-2.48%	
C=CCn1cc(C(=O)NCc2ccc(Cl)cc2)c(=O)c2cc(S(=O)(=O)N(CC)CC)ccc21	-2.01%	
Cc1ccc(NC(=O)CNCc2ccccn2)cc1S(=O)(=O)N(C)C	-2.4%	
Cc1ccc(C)c(CSc2nc(-c3ccco3)nc3c2c(=O)n(C)c(=O)n3C)c1	2%	
Cc1ccc(/C=N/NC(=O)CSc2ccccn2)o1		7.94 µM (active)
CC(C)(O)C(=O)NN(C(=O)c1ccccc1)c1cccc(Br)c1	7.28%	
CCOc1cc(N2CCOCC2)c(OCC)cc1NC(=O)C1=NN(c2cccc(C)c2)C(=O)CC1	7.65%	
Cc1ccc(F)c(NC(=O)CCc2ccccc2)c1	-2.03%	
C=CCn1c(=S)sc2c(=O)[nH]c(C)nc21	-7.18%	
COCCCNC(=S)NC(=O)c1ccc([N+](=O)[O-])cc1		20 µM (active)
CCOC(=O)CC1=CC(=O)Nc2ccccc2N1	1.21%	
COc1ccc(CCNC(=O)c2ccc(CS(=O)(=O)c3ccc(Br)cc3)o2)cc1OC	21.2%	
CC(=O)c1ccc(OCCN2CCOCC2)cc1		25.1 µM (active)
CC(=O)Nc1ccc(C(=O)/C=C/c2ccc[nH]2)cc1	-1.58%	
Cc1nnc(SCCCn2c(N3CCCCC3)nc3c2c(=O)[nH]c(=O)n3C)s1		14.1 µM (active)
COc1cccc(OCC(O)CN2CCN(CCO)CC2)c1 (stereo not drawn)	-0.354%	
CC(C)C(=O)Nc1cccc(NC(=O)c2ccc([N+](=O)[O-])cc2Cl)c1	-8.63%	
COc1ccccc1NC(=O)/C=C/C(=O)O	2.77%	
COc1ccc(NS(=O)(=O)c2ccc(NC(=S)NC(=O)/C=C/c3ccc(C)cc3)cc2)nn1	-5.99%	

Reference: PubChem BioAssay AID1030 (National Center for Advancing Translational Sciences (NCATS), 2008)
